The entries come from a sample that favours hits as a whole.
Shiga inhibitor = A qHTS for Small Molecule Inhibitors of Shiga Toxin; Vero cells, Shiga toxin protein synthesis inhibition reporter; inhibition, % at 38.7 µM; 9.2% of 290,000 active; AID 2315, 2010; in the data active = inhibition mostly above about 28%, no sharp cut-off; inactive = mostly below about 43%; also: 0% is about no effect
AmpC inh no detg = qHTS Inhibitors of AmpC Beta-Lactamase (assay without detergent); AmpC nitrocefin hydrolysis, absorbance 480 nm, 0.0001% Triton; P00811; 0.52% of 330,000 active; Potency, µM (titrated, usually from 57.1 µM), inactives show at the top dose activity change, negative = inhibition, hits mostly inhibitors;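 also: potency is read from the fitted curve at half-maximal effect; plate controls were no compound for no effect and no enzyme for full effect; nearly all actives have a fitted effect of over 20% in size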
Target sequence (P00811 whole entry, looked up): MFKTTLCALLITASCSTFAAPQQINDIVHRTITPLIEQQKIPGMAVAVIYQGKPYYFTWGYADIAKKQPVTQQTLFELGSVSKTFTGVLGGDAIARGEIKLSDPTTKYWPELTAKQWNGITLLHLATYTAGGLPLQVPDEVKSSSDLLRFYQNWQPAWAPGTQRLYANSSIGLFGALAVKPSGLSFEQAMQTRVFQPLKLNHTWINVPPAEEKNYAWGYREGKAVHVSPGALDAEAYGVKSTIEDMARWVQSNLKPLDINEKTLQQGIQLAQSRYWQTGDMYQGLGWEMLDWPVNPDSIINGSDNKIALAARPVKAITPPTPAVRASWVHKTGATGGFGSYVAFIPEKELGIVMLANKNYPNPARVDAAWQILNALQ
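AmpC (5.3 nM in the dispensed reagent) in 20 mM phosphate pH 7.0 with 0.01% (detergent screen) or 0.0001% Triton X-100 was preincubated with compounds for 15 min at room temperature. Nitrocefin was then added from an 800 uM solution, and hydrolysis was followed at 480 nm.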
CHX counter = Cycloheximide Counterscreen for Small Molecule Inhibitors of Shiga Toxin | AID 2314, 2010 | max response, % | cell reporter, cycloheximide protein synthesis inhibition counterscreen | 12% of 300,000 active; in the data active = max response mostly above about 13%, no sharp cut-off; inactive = mostly below about 14%; also: read at 38.3 µM for the half of the compounds with a filed dose; 0% is about no effect
SARS PLpro yeast = qHTS of Yeast-based Assay for SARS-CoV PLP. Potency, µM (doses to about 32.9 µM), for the others: at the highest dose activity, positive = growth rescue, usual class: activators. 0.19% of 330,000 active. S. cerevisiae expressing SARS-CoV PLpro, growth rescue. AID 485353, 2010; calls by dose curve; also: potency is read from the fitted curve at half-maximal effect; 0% is about no effect; nearly all actives have a fitted effect of over 55% in size
AMA1-RON2 inh = qHTS for Inhibitors of AMA1-RON; Towards Development of Antimalarial Drug Lead: Primary Screen. Plasmodium falciparum AMA1 (3D7) - RON2 peptide interaction. AlphaScreen AMA1-biotinylated RON2 peptide binding. Potency, µM (titrated, usually from 58.2 µM), for inactives: at the top dose activity change, negative = inhibition, hits mostly inhibitors. 0.2% of 360,000 active. AID 720542, 2013;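 also: potency is read from the fitted curve at half-maximal effect; 0% = vehicle wells and -100% = peptide control; nearly all actives have a fitted effect of over 45% in size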
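AMA1 (3D7) with his tag at 25 nM final met compounds first, then biotinylated RON2 peptide at 25 nM; detection used donor plus acceptor beads, 10 µg/mL apiece, read by AlphaScreen after 30 min at room temperature.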
AmpC detergent = qHTS Inhibitors of AmpC Beta-Lactamase (assay with detergent); P00811; AID 485294, 2010; AmpC hydrolysis of nitrocefin, absorbance 480 nm, 0.01% Triton; Potency, µM (top dose mostly 114 µM), for inactives: top-dose activity change, negative = inhibition, actives largely listed as inhibitors; 0.041% of 370,000 active;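 also: potency is read from the fitted curve at half-maximal effect; 0% = no-compound wells and -100% = no-enzyme wells; nearly all actives have a fitted effect of over 25% in size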
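AmpC (5.3 nM in the dispensed reagent) in 20 mM phosphate pH 7.0 with 0.01% (detergent screen) or 0.0001% Triton X-100 was preincubated with compounds for 15 min at room temperature. Nitrocefin was then added from an 800 uM solution, and hydrolysis was followed at 480 nm.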
Starred values were filed as active, the others as inactive; [ ] = dose if it differs, or a comment. Unless noted, calls follow the shape of the dose curve; as a rule, active = well fitted curve in the direction sought with a large enough effect; inconclusive = small, poorly fitted or top-dose-only effect, or another doubt; inactive = no such curve, though single readings can be large; an effect the other way counts as inactive or inconclusive.

For Oc1ccc(CN2CCCc3ccccc32)c2cccnc12 the results were Shiga inhibitor 14, AmpC inh no detg -25%, CHX counter -2, SARS PLpro yeast 19%, AMA1-RON2 inh -54% and AmpC detergent inconclusive.
O=C(/C=C/c1cccc([N+](=O)[O-])c1)NC1CC2CCC1C2 (stereo not drawn) was read as Shiga inhibitor 34, AmpC inh no detg -28%, CHX counter 19*, SARS PLpro yeast -1%, AMA1-RON2 inh -7% and AmpC detergent inconclusive.
`CCCCNC(=S)Nc1ccc(-c2nc3ccc(C)cc3s2)cc1` gave Shiga inhibitor 51*, AmpC inh no detg -50%, CHX counter 65*, SARS PLpro yeast 28%, AMA1-RON2 inh -7%[2.32 µM] and AmpC detergent -6%.
Screening C/C(=C\C(=S)Nc1ccccc1)Nc1ccccc1 returned Shiga inhibitor -10, AmpC inh no detg -37%, CHX counter -6, SARS PLpro yeast 20%, AMA1-RON2 inh 45% and AmpC detergent -7%.
Screening O=C(CNC(=O)c1cccc(F)c1)OCC(=O)N1CCCCC1 returned Shiga inhibitor 51*, AmpC inh no detg -7%, CHX counter 35*, SARS PLpro yeast 21%, AMA1-RON2 inh 11% and AmpC detergent -4%.
For COc1ccc(S(=O)(=O)N2CCOC2CNC(=O)C(=O)NCCCN(C)C)cc1C (stereo not drawn) the results were AMA1-RON2 inh 7%.
For C/C(=N\Nc1ccc(C)c(Cl)c1)c1ccncc1 the results were Shiga inhibitor 39, AmpC inh no detg -23%, CHX counter 30*, SARS PLpro yeast -35%, AMA1-RON2 inh 11% and AmpC detergent 2%.
For O=C(Nc1ccc(F)cc1)C1COc2ccccc2O1 (stereo not drawn) the results were Shiga inhibitor 39, AmpC inh no detg -12%, CHX counter 20*, SARS PLpro yeast -2%, AMA1-RON2 inh 2% and AmpC detergent 3%.
`CN(C)CCN(C(=O)c1ccc(S(=O)(=O)N(C)CC2CCCO2)cc1)c1nc2cc3c(cc2s1)OCO3` (stereo not drawn) gave Shiga inhibitor 9, AmpC inh no detg 29%, CHX counter 25*, SARS PLpro yeast -3%, AMA1-RON2 inh 1% and AmpC detergent -5%.
CC(C)(C)NC(=S)NC(=O)C12CC3CCC(CC(C3)C1)C2 was read as Shiga inhibitor -9, AmpC inh no detg -23%, CHX counter -3, SARS PLpro yeast -12%, AMA1-RON2 inh -3% and AmpC detergent -8%.
For Cc1ccc(N2CC(NC(=O)c3ccc(S(=O)(=O)N4CCCCC4)cc3)CC2=O)cc1 (stereo not drawn) the results were AmpC detergent 1%.
Nc1nnc(-c2ccc(Cl)c(Cl)c2)s1 was read as Shiga inhibitor 21, AmpC inh no detg -27%[11.4 µM], CHX counter 25*, SARS PLpro yeast -5%, AMA1-RON2 inh 27% and AmpC detergent inconclusive.
`CC(=O)c1ccc(NC(=S)Nc2ccc3cn[nH]c3c2)cc1` gave Shiga inhibitor 48, AmpC inh no detg -34%, CHX counter 13, SARS PLpro yeast 1%, AMA1-RON2 inh 16% and AmpC detergent -7%.
CN(Cc1nccs1)C(=O)c1ccc2nc(Cc3ccccc3F)oc2c1 was read as Shiga inhibitor -13, AmpC inh no detg -4%, CHX counter -3, SARS PLpro yeast -4%, AMA1-RON2 inh -13% and AmpC detergent -3%.
`Cc1cccc(/C(N)=N/OC(=O)c2cccs2)c1` gave Shiga inhibitor 106*, AmpC inh no detg -23%, CHX counter 71*, SARS PLpro yeast -34%, AMA1-RON2 inh 7% and AmpC detergent 4%.
`CCOc1ccc2nc(NC(=O)c3ccc(OCC4CCCO4)cc3)sc2c1` (stereo not drawn) gave Shiga inhibitor 36*, AmpC inh no detg 97%, CHX counter 35*, SARS PLpro yeast 12%, AMA1-RON2 inh 0% and AmpC detergent 0%.

Screening results deposited in PubChem by National Center for Advancing Translational Sciences (NCATS).
